In the experiment the target is Shiga toxin 2 (Escherichia coli O157:H7) (UniProt P09385+P09386). Kind of experiment: E. coli 0.157:H7 Shiga Toxin SOP - stx2 screening assay. Also noted: scale not given: direction of the effect not stated beside the values. Type of experiment: functional. The following applies: 30 µM.
On to `Cc1nc(C)n(CC2CCCN2CCCc2ccccc2)n1` (stereo not given), for which the Percent Effect is -14.3%. As to `CCc1nc(CN(Cc2cccs2)CC2CCCO2)no1` (stereo not given), the Percent Effect was determined as 15%. For `O=C(NCC1CCOC1)Nc1ccc(OCC(F)(F)F)nc1` (stereo not given), the Percent Effect was -28.7%.

Take `CN(C)C(=O)N1CCN(Cc2noc(Cc3ccccc3)n2)CC1`: the Percent Effect came out at 8.78%. On to `O[C@H]1[C@H](n2cc(-c3ccccc3)nn2)c2ccccc2C12CCNCC2`, for which the Percent Effect was -10.9%. Take `COc1cccc(OC)c1CN1CCC2(CC(Nc3ccncn3)C2)C1` (stereo not given): the Percent Effect was found to be 0.472%. As for `COc1ccccc1CN1CC[C@]2(C[C@H](OC)CO2)C1`, the Percent Effect was -21.1%. With `CCc1n[nH]c(C2CN(C(=O)c3csnn3)CCO2)n1` (stereo not given), the Percent Effect worked out at 10.6%.

`COC1CCN(C(=O)Cc2csc(-c3ncccn3)n2)CC1`: the Percent Effect came out at 12.8%. Turning to `O=C(c1cnccn1)N1CCN(Cc2ccncc2)c2ncccc2C1`, the Percent Effect was -1.31%.

For `CCn1cc(CN2CCCN(C(=O)c3ccn(C)c(=O)c3)CC2)cn1`, the Percent Effect was -0.744%. Consider `CC(C)CCN(C)C(=O)c1nc(S(C)(=O)=O)n2ccccc12`, for which the Percent Effect is 26.2%. In the case of `CC(NCc1cccnc1)c1ccc(OCC(=O)NC2CC2)cc1` (stereo not given), the Percent Effect was -1.84%. Consider `COCC1Cn2nnc(-c3cnn(C)c3)c2CN1Cc1ccco1` (stereo not given), for which the Percent Effect was -1.07%. Regarding `CC(C)c1n[nH]c(C2CN(C(=O)C3=COCC3)CCO2)n1` (stereo not given), the Percent Effect stood at 17.2%. Take `CC1(C)CN(C(=O)NCCc2ccn(-c3ccccc3)n2)CCO1`: the Percent Effect is 16.6%.

With `CCc1noc(C(C)N2CCN(Cc3ncc(C(C)(C)C)o3)CC2)n1` (stereo not given), the Percent Effect was 23.4%. For `O=C(C1CCCC1)N1CCC2(CC1)COCCN2CC1CC1`, the Percent Effect was 0.147%. Take `CN(C(=O)c1cccc(C(=O)NS(C)(=O)=O)c1)c1ccccc1`: the Percent Effect was -20.1%. Take `O=C(Nc1ccccc1F)N(CCO)Cc1ccsc1`: the Percent Effect worked out at 20.3%. As for `Cc1ccc(C(=O)NC2CCN(C(=O)Nc3ccccn3)CC2)o1`, the figure is 25.6%; as for `c1cncc(CN2CCc3ncnc(C4CCOC4)c3CC2)c1` (stereo not given), -17.7%; as for `CS(=O)(=O)N1CC[C@H]2C[C@@H](C(=O)N3CCOCC3)O[C@@H]2C1`, 5.94%.

`NC(=O)NCCC(=O)NCc1cccnc1N1CCc2ccccc2C1`: the Percent Effect amounted to 6.61%.

As for `c1cnnc(N2CCCC2CNCc2nc(C3CC3)no2)c1` (stereo not given), the Percent Effect was 5.95%.

Consider `COc1ccc(C[C@H]2CN(C(=O)CN(C)C)CC[C@H]2OC)cc1`, for which the Percent Effect is -5.78%.

With `CC(C)N(C)Cc1cnc2n1CCN(CCc1ccccc1)C2`, the Percent Effect is -27.2%. Consider `Cc1n[nH]c(=O)c2c(NC(=O)CN3CCCC(C(F)(F)F)C3)oc(C)c12` (stereo not given), for which the Percent Effect was -52.6%. Turning to `O=C(NCCCNCC1CNc2ccnn2C1)c1ccccc1` (stereo not given), the Percent Effect is -16.8%.

As for `CCC(CNC(=O)c1ccc(Br)o1)N1CCc2ccccc2C1` (stereo not given), the Percent Effect stood at 8.06%. With `COc1ccc(C2CCCN2S(=O)(=O)N(C)CC(C)C)cc1` (stereo not given) the figure was -7.35%. In the case of `Cc1ccc(F)c(OC2(C(=O)O)CCN(C(=O)N3CCCC3)CC2)c1`, the Percent Effect was -2.51%. As for `CCN1CCN(c2ccc(CNC(=O)c3c(C)noc3C)cn2)CC1`, the figure is -40.9%; as for `Cc1ccc(F)cc1S(=O)(=O)N(C)CC(N)=O`, -5.32%; as for `CCCNC(=O)CSc1nnc2[nH]c(=O)cc(CC)n12`, -11.3%. Regarding `CC(=O)N1CCOCC2(CN(Cc3ccc(C)o3)CCO2)C1` (stereo not given), the Percent Effect is -4.76%.

With `CCn1cc(S(=O)(=O)N(C)Cc2c(Br)cnn2CC)c(C)n1`, the Percent Effect was 13.9%. As to `COCC(=O)NC1CC2(CCN(Cc3ccco3)CC2)c2ccccc21` (stereo not given), the Percent Effect is -5.13%. With `CCn1ncc(NC(=O)c2cc(C3CC3)nc3c2c(C)nn3C)c1C` the figure was -23%. With `O=C(Nc1ccccc1)C1=CC2(CCNCC2)c2ccccc21`, the Percent Effect is -14.6%.

The values above are taken from ChEMBL document CHEMBL3988442, “University of Dundee, Small-Polar-MMV Screening Library” (2021).
